Test results: PubChem BioAssay (NCATS)
Several values for one entry are separate records, joined by “and”; a condition that tells them apart may be missing. Equal entries are not always repeated. Records with an inconclusive call do not appear. A number with no mark means an inactive call. Activity calls are given as the source filed them. The call rests on the fitted dose curve; in most records, active means well fitted inhibition curve with a large enough effect; inconclusive means small, poorly fitted or top-dose-only effect; inactive means flat fitted curve, though single readings scatter.

system: NIH3T3; assay: Cytotoxic Profiling of Annotated Libraries Using Quantitative High-Throughput Screening (AID 1296008); conditions: Five cell lines viability, CellTiter-Glo ATP luminescence, 48-72 h; max response: hits give low values; further: nearly all actives have a fitted effect of over 60% in size
Summary of the method: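 Cells exposed to compounds for 48 or 72 hr at 37 degrees Celsius. Viability read as ATP-coupled luminescence with CellTiter-Glo after 10 min at room temperature.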
On the % scale 0 is the no-effect control and ±100 the full control effect; potency means the concentration at half of the fitted maximal effect.

| Structure (SMILES) | max response | Potency | outcome |
| --- | --- | --- | --- |
| NC[C@H]1O[C@H](O[C@@H]2[C@@H](O)[C@@H](O[C@H]3O[C@H](CO)[C@@H](O)[C@H](N)[C@@H]3O)[C@H](N)C[C@@H]2N)[C@H](O)[C@@H](O)[C@H]1O | -1.04% | – | – |
| CCc1cccc(CC)c1NC(=O)N1Cc2[nH]nc(NC(=O)c3ccc(N4CCN(C)CC4)cc3)c2C1 | – | 13.2 µM (active) | – |
| CC(=O)O[C@]1(C(C)=O)CC[C@H]2[C@@H]3C=C(Cl)C4=CC(=O)[C@@H]5C[C@H]5[C@]4(C)[C@@H]3CC[C@@]21C | – | – | inactive |
| CON(C)C(=O)N1N=C(c2cc(F)ccc2F)S[C@]1(CCCN)c1ccccc1 | -18.9% | – | – |
| OC[C@H]1O[C@@H](O[C@H]2[C@@H](O)[C@@](O)(CO)O[C@@H]2CO)[C@H](O)[C@@H](O)[C@@H]1O | 2.52% | – | – |
| COc1cc(F)c(C(C)C)cc1-c1ccc(C(F)(F)F)cc1CN1C(=O)O[C@H](c2cc(C(F)(F)F)cc(C(F)(F)F)c2)[C@@H]1C | 0.998% | – | – |
| CCCC1OC2C[C@@H]3[C@H]4CCC5=CC(=O)C=C[C@]5(C)[C@H]4C(O)C[C@]3(C)[C@]2(C(=O)CO)O1 (some centres undefined) | -21.2% | – | – |
| COc1cc(CNC(=O)CCCCC=CC(C)C)ccc1O | – | 10.5 µM (active) | – |
| C#CCN(C)CC1=Cc2ccccc2Oc2ccccc21 | -28.1% | – | – |
| O=c1[nH]c(=O)n([C@H]2C[C@@H](O)[C@@H](CO)O2)cc1I | 3.2% | – | – |
| CNC(=O)[C@H](CC1=CN=C2C=CCC=C12)NC(=O)[C@@H](CC(=O)NO)CC(C)C | -0.494% | – | – |
| Cc1c(C(=O)Nc2ccc(N3C[C@@H](C)O[C@@H](C)C3)nc2)cccc1-c1ccc(OC(F)(F)F)cc1 | – | 20.9 µM (active) | – |
| CC(C)(C)c1[nH]cnc1C=c1[nH]c(=O)c(=Cc2ccccc2)[nH]c1=O | -78.6% | – | – |
| Nc1ncnc2c1c(-c1cccc(OCc3ccccc3)c1)cn2C1CC(CN2CCC2)C1 (centres undefined) | – | 23.5 µM (active) and 4.61 µM (active) | – |
| Cc1cc(C(C)Nc2ccccc2)c2nc(N3CCOCC3)cc(=O)n2c1 (centres undefined) | – | 4.61 µM (active) | – |
| CSc1cccc(Nc2ncc3cc(-c4c(Cl)cccc4Cl)c(=O)n(C)c3n2)c1 | – | 0.332 µM (active) | – |
| CO[C@H]1/C=C\O[C@@]2(C)Oc3c(C)c(O)c4c(O)c(c5c(nc6cc(C)ccn65)c4c3C2=O)NC(=O)C(C)=CC=C[C@H](C)[C@H](O)[C@@H](C)[C@@H](O)[C@@H](C)[C@H](OC(C)=O)[C@H]1C | -4.51% | – | – |
| CN1CCN(c2cccc(Nc3nc4c(-c5ccc(S(C)(=O)=O)cc5)cccn4n3)c2)CC1 | -10.8% and -33.2% | – | – |
| CN(C(Cc1ccc(OS(=O)(=O)c2cccc3cnccc23)cc1)C(=O)N1CCN(c2ccccc2)CC1)S(=O)(=O)c1cccc2cnccc12 (centres undefined) | -12.5% | – | – |
| CCC(=O)OCC(=O)[C@@]1(OC(=O)CC)[C@@H](C)C[C@@H]2[C@H]3CCC4=CC(=O)C=C[C@]4(C)[C@@]3(F)[C@@H](O)C[C@@]21C | 0.981% | – | – |
| CC(C)C[C@@H](N)[C@H](O)C(=O)N[C@H](C(=O)N[C@H](C(=O)N[C@@H](CC(=O)O)C(=O)O)C(C)C)C(C)C | 1.99% | – | – |
| CN(C)N=Nc1nc[nH]c1C(N)=O | -2.97% | – | – |
| C[C@@H](O[C@H]1OCCN(Cc2n[nH]c(=O)[nH]2)[C@@H]1c1ccc(F)cc1)c1cc(C(F)(F)F)cc(C(F)(F)F)c1 | -21.1% | – | – |
| CC(C)(C)c1nc(-c2cccc(NS(=O)(=O)c3c(F)cccc3F)c2F)c(-c2ccnc(N)n2)s1 | -11.1% and -2.7% | – | – |
| CNC(=O)c1cc(COc2nnc(Nc3ccc(Cl)cc3)c3ccoc23)ccn1 | -16.8% | – | – |
| CCNC(=O)CCCC=CC[C@@H]1[C@H](C=CC(O)CCc2ccccc2)[C@@H](O)C[C@@H]1O (some centres undefined) | -1.84% | – | – |
| Cc1nc(NC(=O)N2CCC[C@@H]2C(N)=O)sc1-c1csc(C(C)(C)C)n1 | – | 4.69 µM (active) | – |
| O[C@@H](COc1cccc2ncccc12)CN1CCN(C2c3ccccc3[C@@H]3[C@H](c4ccccc42)C3(F)F)CC1 (some centres undefined) | – | – | inactive |
| CC(C)[C@H](O)C(=O)N[C@@H](C)C(=O)N[C@@H]1C(=O)N(C)CCc2ccccc21 | -3.15% | – | – |
